# Screens: PubChem, several laboratories
# TMEM16A act – mouse TMEM16A channel activation, primary screen; Q8BHY3; HEK293 TMEM16A/YFP-H148Q/I152L, iodide quench fluorescence; hits give low values; B-score at 10 µM; hit rate 0.3% among 340,000;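 active = fluorescence-ratio B-score plate-corrected deviation score at least 3 library SD below zero, with starting fluorescence score within 5 deviations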;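 note: channel opened by trigger with iodide after compound preincubation; score built on the fluorescence ratio of max minus min over baseline; more negative score means more quench and so TMEM16A activation or potentiation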
# Target sequence (Q8BHY3 whole entry, looked up): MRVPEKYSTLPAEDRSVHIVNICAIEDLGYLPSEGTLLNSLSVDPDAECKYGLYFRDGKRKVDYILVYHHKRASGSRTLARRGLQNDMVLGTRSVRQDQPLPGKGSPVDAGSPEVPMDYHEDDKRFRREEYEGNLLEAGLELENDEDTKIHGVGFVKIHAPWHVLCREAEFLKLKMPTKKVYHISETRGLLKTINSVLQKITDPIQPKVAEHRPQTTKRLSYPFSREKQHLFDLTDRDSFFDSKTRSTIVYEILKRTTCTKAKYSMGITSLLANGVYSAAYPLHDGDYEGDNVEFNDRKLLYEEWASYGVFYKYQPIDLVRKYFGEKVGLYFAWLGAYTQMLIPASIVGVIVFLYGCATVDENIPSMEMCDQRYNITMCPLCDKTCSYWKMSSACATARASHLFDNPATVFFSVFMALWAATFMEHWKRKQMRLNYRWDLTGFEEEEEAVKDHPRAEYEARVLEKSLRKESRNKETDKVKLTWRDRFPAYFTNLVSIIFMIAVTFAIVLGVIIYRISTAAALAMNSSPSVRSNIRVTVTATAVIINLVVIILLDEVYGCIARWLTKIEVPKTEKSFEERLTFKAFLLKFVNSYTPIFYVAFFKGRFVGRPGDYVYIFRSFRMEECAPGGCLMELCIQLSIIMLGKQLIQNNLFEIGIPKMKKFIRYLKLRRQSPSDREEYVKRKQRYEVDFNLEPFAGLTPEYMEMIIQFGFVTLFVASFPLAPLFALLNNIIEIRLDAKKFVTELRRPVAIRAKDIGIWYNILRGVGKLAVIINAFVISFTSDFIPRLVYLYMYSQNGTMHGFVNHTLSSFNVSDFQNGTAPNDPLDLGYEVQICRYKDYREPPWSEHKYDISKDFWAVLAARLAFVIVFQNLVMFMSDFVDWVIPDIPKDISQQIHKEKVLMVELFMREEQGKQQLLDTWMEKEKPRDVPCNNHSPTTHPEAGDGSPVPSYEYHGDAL
# MPTP inh – inhibitors of mitochondrial permeability transition pore | isolated mouse mitochondria, Ca2+ swelling absorbance, 30 min | inhibition, % at 10 µM | hit rate 1.4% among 360,000;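 active = inhibition of 50% or more, scaled per plate between neutral and stimulator controls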;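 note: 0% = DMSO wells given calcium and 100% = 1 mM EGTA wells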
# ANO1 block – blocks the mouse calcium-activated chloride channel TMEM16A; HEK293 TMEM16A/YFP iodide influx fluorescence, ionomycin; AID 588511; hit rate 1.2% among 310,000; normalized B-score (activity score, 25-100; higher = stronger inhibition) at 10 µM;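 active = ratio plate-corrected score three or more library SD toward inhibition, starting fluorescence score within five deviations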;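 note: score derived from kinetic fluorescence span divided by baseline fluorescence per well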
# GRIN3A LBD mod – modulates the human NR3A ligand-binding domain; hit rate 2.5% among 340,000; Tm shift relative to glycine control, % at 25 µM; NR3A LBD differential scanning fluorimetry, Tm shift; 0% = protein alone, 100% = glycine-bound protein;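 active = melting temperature shift of at least 10% of the positive control shift, at one fixed dose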
# CRFR2-BP antag – CRF-BP/CRF-R2 complex antagonism | HEK293 CRF-R2/CRF-BP, CRF-induced calcium fluorescence | inhibition, % at 11.8 µM | hit rate 0.59% among 350,000 | AID 588475;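 active = inhibition of the ligand-induced calcium signal above about 50% at the single tested concentration, limit read from the data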
# CRFBP-R2 agonist – CRF-BP/CRF-R2 complex agonism | HEK293 CRF-R2/CRF-BP, calcium dye fluorescence (FLIPR); percent of saturating CRF peptide response | activation, % at 13.2 µM | hit rate 0.46% among 350,000;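 active = activation of at least 50%, plus an integration ratio under a set limit after plate pattern correction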;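 note: plate controls were neutral control wells without compound for no effect and CRF at EC100 for full effect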
# An asterisk follows results filed as active; i = inactive; x = not tested or not shown. Shown are actives, neighbours in structure and some others; about 5.1% of the full set was active somewhere.
SMILES,TMEM16A act,MPTP inh,ANO1 block,GRIN3A LBD mod,CRFR2-BP antag,CRFBP-R2 agonist
Cc1ccc(OCC(=O)NCCCNC(=O)c2cccnc2)cc1,i,0,i,0,4,1
COc1ccc(C(=O)Nc2cc(C)on2)c(OC)c1,i,0,i,-1,10,4
CC(=O)c1c(O)cc(C(C)C)n(-c2ccccc2)c1=O,i,2,i,12*,0,0
O=C(CCN1C(=O)S/C(=C\c2ccc(F)cc2)C1=O)Nc1ccc(O)cc1C(=O)O,i,-2,i,-2,13,-1
CC(=O)c1cccc(NC(=O)/C(=C\c2cccnc2)NC(=O)c2ccc(C)cc2)c1,i,0,i,-1,-8,1
Cc1ccc(N(C)S(=O)(=O)c2c[nH]c3ccc([N+](=O)[O-])cc23)cc1,i,17,i,117*,7,2
CN(C)c1ccc(CNC(=O)C2(C)Cc3c(-c4ccc5c(c4)OCO5)ccnc3O2)cc1 (stereo unspecified),x,-1,x,x,x,x
C=CCC1(C(=O)NCCO)CCN(C(=O)OC(C)(C)C)CC1,i,0,i,-1,0,0
O=C(Cn1nc(-c2ccccc2Cl)ccc1=O)Nc1ccccc1-c1ccccc1,i,0,i,-2,-3,0
N/C(=N\OC(=O)COc1ccc(Br)cc1)c1ccncc1,i,2,i,-4,59*,-5
Cc1ccc(C(C)NC(=O)C2CCCC2)cc1C (stereo unspecified),i,0,i,-1,12,-2
C#CCOCCOCCOCCNc1nc(N2CCN(C(=O)CCCCCCCCCCNC(=O)Cn3cc(C[C@@H](C)O)nn3)CC2)nc(N2CCN(C(=O)CCCCCCCCCCNC(=O)[C@@H]([C@H](C)CC)n3cc(CCCCCN)nn3)CC2)n1,i,-8,25*,-2,-90,32
COCCNC(=O)C1(C)CCCN(C(=O)c2ccc(F)cc2Cl)C1 (stereo unspecified),x,0,x,x,x,x
CSc1ccccc1OCc1cc(C(=O)NCc2csc(C(C)C)n2)no1,i,2,i,-6,105*,0
O=C(OCC12CC3CC(CC(C3)C1)C2)c1ccc(NCc2cc(O)ccc2O)cc1,i,1,x,12*,-9,-4
CCCN(CCC)C(=O)Cn1c(=O)c2sccc2n2c(=S)sc(-c3ccccc3)c12,i,1,i,1,-8,3
CC(C)(C)c1ccc(NC(=O)CSc2nnc(-c3n[nH]c4ccccc34)o2)cc1,i,41,i,175*,-25,0
Cc1nn(C(=O)c2c(-c3ccccc3)noc2C)c(C)c1N=Nc1cc(C(F)(F)F)cc(C(F)(F)F)c1,i,0,i,-7,53*,5
Clc1cccc(CSc2nnc(-c3ccccn3)n2Cc2ccco2)c1,i,1,i,3,12,-1
CC(NC(=O)CCNC(=O)c1ccc(Br)cc1)c1ccc(-n2ccnc2)cc1 (stereo unspecified),i,-2,i,0,-9,-1
Cc1ccc(S(=O)(=O)Nc2ccc(Nc3ccccc3)cc2)cc1,i,1,i,24*,-12,2
O=C(Cc1nnc(NC(=O)c2ccccc2)s1)N/N=C/c1ccco1,i,0,i,0,-36,0
O=C(CN1CCOCC1)NNC(=O)c1ccc(Cl)cc1,i,0,x,0,7,0
CC(C)(C)OC(=O)N1CCOCCOCCN(C(=O)OC(C)(C)C)CCOCCOCC1,i,2,i,705*,3,-3
COc1ccc(OC)c(S(=O)(=O)N/N=C\c2c[nH]c3ccccc23)c1,i,2,i,32*,-15,0
N#CC1=C(N)Oc2cc(O)c(Cl)cc2C1c1ccccc1F (stereo unspecified),i,3,i,-5,-195,192*
CN(C)CC/C=C1/c2ccccc2Sc2c(O)cc(Cl)cc21,i,1,i,-23,-14,2
CCOc1ccc(NC(=O)C(CC)n2nc(C)c3c(C)n(-c4ccccc4)nc3c2=O)cc1 (stereo unspecified),i,1,i,0,11,-1
